We go through six molecules from the supplement of paper PMC7411054.

Common to all, as to settings: treatment time: 24 h
The test system of assay [1] is A549-ACTB-RAB5A. Description: lowest phenotypically active concentration; higher = less potent. Put shortly:
(§1)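 Each of fifteen gene-edited A549, HepG2 and WPMY1 reporter lines, marked with BFP for segmentation and GFP and RFP/FusionRed, was treated in four wells at 0.3, 1, 3 or 9 µM for 24 h prior to live imaging. Normalisation of per-well live-cell features used solvent control wells. Deviation needed ≥3 of 4 wells beyond the 95th percentile of control Euclidean distances, and reproducibility needed a median replicate Pearson correlation above the 95th percentile of non-replicates. Both were required for phenotypic activity.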

The test system of assay [2] is A549-GM130-SQSTM1. Described as above. Put shortly:
as §1

Assay [3] has as its system A549-TUBA1B-RELA. The description is as above. In a few lines:
as §1

The test system of assay [4] is HepG2-ACTB-RAB5A. The description is as above. In a few lines: as §1
Assay [5] has as its system WPMY1-CANX-COX4. Described as above. Put shortly:
as §1

Assay [6] relates to A549-ACTB-RAB5A. Description: phenotypically active (imaging signature differs from DMSO and reproducible) at any of 0.3-9 uM (binary (1 = active, 0 = inactive)); higher = active. In a few lines:
as §1

In a further assay the test system is A549-CANX-COX4. Described as above. In a few lines: as §1
Assay [7] concerns A549-GM130-SQSTM1. The description is as above. In a few lines:
as §1

The subject of the next assay is A549-TP53BP1-CLTA. The assay is described as above. In a few lines: as §1
Assay [8] has as its system A549-TUBA1B-RELA. Described as above. Put shortly:
as §1

In assay [9] the test system is HepG2-ACTB-RAB5A. The description is as above. In a few lines:
as §1

Another assay deals with HepG2-CANX-COX4. Described as above. Put shortly:
as §1

The test system of a further assay is HepG2-GM130-SQSTM1. The assay is described as above. Put shortly:
as §1

The subject of the next assay is HepG2-TP53BP1-CLTA. Described as above. Put shortly: as §1
The next assay has as its system HepG2-TUBA1B-RELA. Described as above. Put shortly: as §1
A further assay has as its system WPMY1-ACTB-RAB5A. The assay is described as above. In a few lines: as §1
In assay [10] the test system is WPMY1-CANX-COX4. Described as above. Put shortly: as §1
Another assay deals with WPMY1-GM130-SQSTM1. The description is as above. Put shortly: as §1
In a further assay the test system is WPMY1-TP53BP1-CLTA. The assay is described as above. In a few lines: as §1
For the next assay, the system named is WPMY1-TUBA1B-RELA. The assay is described as above. Put shortly:
as §1

Where a name gives a salt, the structure may show the parent alone.

Take `CCN(CC)CCNc1ccc(CO)c2sc3ccccc3c(=O)c12` [hycanthone]: the “lowest phenotypically active concentration” value with A549-ACTB-RAB5A [1], in the assay on A549-GM130-SQSTM1 [2], with A549-TUBA1B-RELA [3], in the assay with HepG2-ACTB-RAB5A [4] and with WPMY1-CANX-COX4 [5] was 9 µM in each case. Further, the phenotypically active in the assay on A549-ACTB-RAB5A [6], in the assay with A549-CANX-COX4, in the assay on A549-GM130-SQSTM1 [7], in the assay on A549-TP53BP1-CLTA, in the assay with A549-TUBA1B-RELA [8] and in the assay with HepG2-ACTB-RAB5A [9] was 1 (active) each time. The phenotypically active in the assay on HepG2-CANX-COX4 is 0 (inactive); with HepG2-GM130-SQSTM1 it was 1 (active); with HepG2-TP53BP1-CLTA, 1 (active); in the assay with HepG2-TUBA1B-RELA, 1 (active); in the assay with WPMY1-ACTB-RAB5A, 1 (active); in the assay on WPMY1-CANX-COX4 [10] it was 1 (active). The phenotypically active with WPMY1-GM130-SQSTM1, in the assay on WPMY1-TP53BP1-CLTA and in the assay on WPMY1-TUBA1B-RELA was 1 (active) each time.

`O=C1N=C(NCc2cccs2)S/C1=C\c1ccc2ncccc2c1`: the “lowest phenotypically active concentration” value with A549-ACTB-RAB5A [1] stood at 3 µM; in the assay on A549-GM130-SQSTM1 [2], 1 µM; in the assay with A549-TUBA1B-RELA [3], 3 µM; in the assay with WPMY1-CANX-COX4 [5], 3 µM. In addition, the phenotypically active is 1 (active) in the assay with A549-ACTB-RAB5A [6]; 1 (active) in the assay on A549-CANX-COX4; 1 (active) in the assay on A549-GM130-SQSTM1 [7]; 1 (active) in the assay with A549-TP53BP1-CLTA; 1 (active) in the assay with A549-TUBA1B-RELA [8]; 0 (inactive) with HepG2-ACTB-RAB5A [9]. Further, the phenotypically active with HepG2-CANX-COX4, in the assay with HepG2-GM130-SQSTM1, with HepG2-TP53BP1-CLTA, with HepG2-TUBA1B-RELA, with WPMY1-ACTB-RAB5A and with WPMY1-CANX-COX4 [10] was 1 (active) in each case. Further, the phenotypically active in the assay on WPMY1-GM130-SQSTM1, with WPMY1-TP53BP1-CLTA and in the assay on WPMY1-TUBA1B-RELA was 1 (active) each time.

Consider `CNc1nc(-c2ccc3c(N)n[nH]c3c2)cc(N2C[C@@H](C(=O)NC3CCCCC3)CC[C@H]2C)n1`, for which the “lowest phenotypically active concentration” value in the assay on A549-ACTB-RAB5A [1] worked out at 1 µM; in the assay on A549-GM130-SQSTM1 [2], 1 µM; in the assay with A549-TUBA1B-RELA [3], 3 µM; with WPMY1-CANX-COX4 [5], 1 µM. Besides, the phenotypically active in the assay with A549-ACTB-RAB5A [6] was 1 (active); in the assay on A549-CANX-COX4 it was 1 (active); in the assay on A549-GM130-SQSTM1 [7], 1 (active); in the assay with A549-TP53BP1-CLTA, 1 (active); in the assay with A549-TUBA1B-RELA [8], 1 (active); in the assay on HepG2-ACTB-RAB5A [9], 0 (inactive). Besides, the phenotypically active with HepG2-CANX-COX4, in the assay on HepG2-GM130-SQSTM1, in the assay on HepG2-TP53BP1-CLTA, in the assay on HepG2-TUBA1B-RELA, with WPMY1-ACTB-RAB5A and in the assay with WPMY1-CANX-COX4 [10] was 1 (active) throughout. In addition, the phenotypically active in the assay with WPMY1-GM130-SQSTM1, in the assay on WPMY1-TP53BP1-CLTA and in the assay on WPMY1-TUBA1B-RELA was 1 (active) each time.

For the molecule `S=C(S)N1CCCC1` [Pyrrolidinedithiocarbamate ammonium], the “lowest phenotypically active concentration” value in the assay on A549-ACTB-RAB5A [1] worked out at 3 µM; in the assay with A549-GM130-SQSTM1 [2], 3 µM; with A549-TUBA1B-RELA [3] it was 3 µM; with HepG2-ACTB-RAB5A [4] it was 9 µM. The phenotypically active with A549-ACTB-RAB5A [6], in the assay on A549-CANX-COX4, with A549-GM130-SQSTM1 [7], with A549-TP53BP1-CLTA, in the assay on A549-TUBA1B-RELA [8] and in the assay on HepG2-ACTB-RAB5A [9] was 1 (active) throughout. Besides, the phenotypically active was 1 (active) in the assay with HepG2-CANX-COX4; 1 (active) with HepG2-GM130-SQSTM1; 1 (active) with HepG2-TP53BP1-CLTA; 1 (active) in the assay on HepG2-TUBA1B-RELA; 0 (inactive) in the assay with WPMY1-ACTB-RAB5A; 0 (inactive) in the assay on WPMY1-CANX-COX4 [10]. Also, the phenotypically active is 1 (active) in the assay on WPMY1-GM130-SQSTM1, 0 (inactive) with WPMY1-TP53BP1-CLTA and 0 (inactive) in the assay with WPMY1-TUBA1B-RELA.

Turning to `CC[C@H](CO)Nc1nc(NCc2ccccc2)c2ncn(C(C)C)c2n1` [Roscovitine], the “lowest phenotypically active concentration” value in the assay on A549-ACTB-RAB5A [1] is not above 0.3 µM; in the assay on A549-GM130-SQSTM1 [2], not above 0.3 µM; in the assay on A549-TUBA1B-RELA [3], not above 0.3 µM; in the assay with HepG2-ACTB-RAB5A [4] it was 9 µM; in the assay with WPMY1-CANX-COX4 [5], 9 µM. The phenotypically active in the assay on A549-ACTB-RAB5A [6], with A549-CANX-COX4, in the assay on A549-GM130-SQSTM1 [7], in the assay on A549-TP53BP1-CLTA, in the assay with A549-TUBA1B-RELA [8] and with HepG2-ACTB-RAB5A [9] was 1 (active) throughout. Further, the phenotypically active in the assay with HepG2-CANX-COX4, in the assay on HepG2-GM130-SQSTM1, with HepG2-TP53BP1-CLTA, in the assay with HepG2-TUBA1B-RELA, in the assay on WPMY1-ACTB-RAB5A and with WPMY1-CANX-COX4 [10] was 1 (active) each time. Also, the phenotypically active in the assay on WPMY1-GM130-SQSTM1 is 0 (inactive); in the assay on WPMY1-TP53BP1-CLTA, 1 (active); in the assay with WPMY1-TUBA1B-RELA it was 1 (active).

Consider `CN1CCN(C(=O)CN[C@H]2C[C@@H]2c2ccc(OCc3ccccc3)cc2)CC1` [RN 1 dihydrochloride], for which the “lowest phenotypically active concentration” value was 3 µM in the assay with A549-ACTB-RAB5A [1]; 9 µM with A549-GM130-SQSTM1 [2]; 3 µM in the assay with A549-TUBA1B-RELA [3]; 9 µM in the assay with HepG2-ACTB-RAB5A [4]; 9 µM in the assay with WPMY1-CANX-COX4 [5]. Also, the phenotypically active with A549-ACTB-RAB5A [6], in the assay on A549-CANX-COX4, in the assay on A549-GM130-SQSTM1 [7], with A549-TP53BP1-CLTA, in the assay on A549-TUBA1B-RELA [8] and in the assay on HepG2-ACTB-RAB5A [9] was 1 (active) each time. For the same molecule, the phenotypically active in the assay on HepG2-CANX-COX4 was 0 (inactive); in the assay with HepG2-GM130-SQSTM1, 1 (active); with HepG2-TP53BP1-CLTA, 1 (active); with HepG2-TUBA1B-RELA it was 1 (active); with WPMY1-ACTB-RAB5A, 1 (active); in the assay on WPMY1-CANX-COX4 [10], 1 (active). Moreover, the phenotypically active in the assay on WPMY1-GM130-SQSTM1, in the assay on WPMY1-TP53BP1-CLTA and in the assay on WPMY1-TUBA1B-RELA was 1 (active) in each case.
